The source of these data is PubChem BioAssay (EPA / NIEHS).

For orientation: AC50 means the concentration giving half of the maximal activity seen.

Read-out in assay [1]: TIMP metallopeptidase inhibitor 2 (TIMP2), TIMP2 (gene 7077)
The assay can be described thus: BSK_KF3CT_TIMP2: BioMAP Diversity Plus: KF3CT Assay for TIMP metallopeptidase inhibitor 2 (TIMP2) Biomarker Activity (AID 2283071). As to conditions: primary human keratinocytes with fibroblasts; actives raise or lower the signal. The method in brief:
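TIMP-2 measured by ELISA at 24 h in human keratinocyte/fibroblast primary co-cultures exposed to chemicals. Both increases and decreases were fitted against DMSO. Parallel cultures were stained with SRB for total protein as an overt-cytotoxicity check.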

Read-out in assay [2]: Transforming growth factor beta 1 (TGFb1), TGFB1 (gene 7040)
Nature of the assay: BSK_KF3CT_TGFb1: BioMAP Diversity Plus: KF3CT Assay for Transforming growth factor beta 1 (TGFb1) Biomarker Activity (AID 2283072). As to conditions: primary human keratinocytes with fibroblasts; actives raise or lower the signal. The method in brief:
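ELISA quantifies TGF-b1 at 24 h post-dose in a primary human skin co-culture of keratinocytes and fibroblasts, with gain or loss judged against DMSO. Parallel SRB total-protein staining flags overt cytotoxicity.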

Read-out in assay [3]: C-C motif chemokine 2 (Homo sapiens) (UniProt P13500)
Nature of the assay: BSK_KF3CT_MCP1: BioMAP Diversity Plus: KF3CT Assay for Monocyte Chemoattractant Protein 1 (MCP1/CCL2) Biomarker Activity (AID 2283073). As to conditions: primary human keratinocytes with fibroblasts; actives raise or lower the signal. The method in brief:
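KF3CT skin co-culture (keratinocytes/foreskin fibroblasts), 24 h post-dose; MCP-1 by ELISA; gain/loss of signal fit bidirectionally vs DMSO baseline.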

Read-out in assay [4]: Matrix Metallopeptidase 9 (MMP9), MMP9 (gene 4318)
Nature of the assay: BSK_KF3CT_MMP9: BioMAP Diversity Plus: KF3CT Assay for Matrix Metallopeptidase 9 (MMP9) Biomarker Activity (AID 2283074).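 On AC50: MMP9 protein level quantified by ELISA in the co-culture.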 As to conditions: primary human keratinocytes with fibroblasts; actives raise or lower the signal. In a few lines:
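Values come from bidirectional fitting relative to DMSO of MMP-9 levels, which were measured by ELISA. Measurements were taken 24 h after chemical dosing of a keratinocyte and foreskin fibroblast co-culture.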

Read-out in assay [5]: urokinase plasminogen activator (uPA), PLAU (gene 5328)
The assay can be described thus: BSK_KF3CT_uPA: BioMAP Diversity Plus: KF3CT Assay for urokinase plasminogen activator (uPA) Biomarker Activity (AID 2283075). As to conditions: primary human keratinocytes with fibroblasts; actives raise or lower the signal. In a few lines:
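Values derive from bidirectional fitting against DMSO controls. Keratinocyte/foreskin fibroblast co-cultures received chemical; 24 h later uPA was detected by ELISA, with SRB total-protein staining in parallel wells for overt cytotoxicity.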

Read-out in assay [6]: CD40, CD40 (gene 958)
The assay can be described thus: BSK_LPS_CD40: BioMAP Diversity Plus: LPS Assay for CD40 Biomarker Activity (AID 2283076). Conditions: primary human HUVEC with PBMC; actives raise or lower the signal. In a few lines: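 ELISA readout of CD40 in HUVEC/PBMC co-culture (BSK_LPS system), 24 h post-dosing; bidirectional curve fit, DMSO baseline; parallel SRB total-protein staining for cytotoxicity.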

Read-out in assay [7]: E-selectin (Homo sapiens) (UniProt P16581)
Nature of the assay: BSK_LPS_Eselectin: BioMAP Diversity Plus: LPS Assay for Eselectin Biomarker Activity (AID 2283077). Conditions: primary human HUVEC with PBMC; actives raise or lower the signal. The method in brief:
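ELISA readout of E-selectin, 24 h post-dose, HUVEC + PBMC co-culture (LPS system). Gain or loss of signal vs DMSO baseline, bidirectional fit.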

Read-out in assay [8]: Interleukin-8 (IL8), CXCL8 (gene 3576)
Nature of the assay: BSK_LPS_IL8: BioMAP Diversity Plus: LPS Assay for Interleukin-8 (IL8) Biomarker Activity (AID 2283078). As to conditions: primary human HUVEC with PBMC; actives raise or lower the signal. The method in brief:
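HUVEC + PBMC co-culture, LPS-activated; test chemicals dosed, IL-8 read by ELISA at 24 h. Bidirectional curve fit vs DMSO baseline (gain or loss of signal).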

Assay [9] is described as follows: BSK_LPS_SRB: Viability Assessment in the BioMAP Diversity Plus: LPS Assay (AID 2283079).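 Further: total protein by sulforhodamine B absorbance as a cytotoxicity measure; measured one day after compound addition; fitted in both directions against DMSO so loss or gain of signal counts.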 Conditions: primary human HUVEC with PBMC. In a few lines:
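HUVEC + PBMC co-culture, LPS-stimulated; compound 24 h. 10% TCA fix, 0.1% SRB stain, A560. Bidirectional fit vs DMSO.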

Read-out in assay [10]: Interleukin-1 alpha (IL1a), IL1A (gene 3552)
Nature of the assay: BSK_LPS_IL1a: BioMAP Diversity Plus: LPS Assay for Interleukin-1 alpha (IL1a) Biomarker Activity (AID 2283080). As to conditions: primary human HUVEC with PBMC; actives raise or lower the signal. In a few lines:
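HUVEC/PBMC co-culture, LPS system; 24 h after dosing; IL-1a by ELISA; gain or loss of signal fitted bidirectionally vs DMSO baseline.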

Structures are written as SMILES. Where “and” joins values, the source holds several entries; their conditions need not be identical. Identical values can stand only once. Some structures have more than one record in an assay (separate samples or runs), and their calls can disagree. Calls of active or inactive are those of the source. How the source made its calls: active means hit-call score of the fitted dose curve at least 0.9, where 1 is the maximum; inactive means score below 0.9.

E-selectin (Homo sapiens), sequence (P16581 whole entry, looked up): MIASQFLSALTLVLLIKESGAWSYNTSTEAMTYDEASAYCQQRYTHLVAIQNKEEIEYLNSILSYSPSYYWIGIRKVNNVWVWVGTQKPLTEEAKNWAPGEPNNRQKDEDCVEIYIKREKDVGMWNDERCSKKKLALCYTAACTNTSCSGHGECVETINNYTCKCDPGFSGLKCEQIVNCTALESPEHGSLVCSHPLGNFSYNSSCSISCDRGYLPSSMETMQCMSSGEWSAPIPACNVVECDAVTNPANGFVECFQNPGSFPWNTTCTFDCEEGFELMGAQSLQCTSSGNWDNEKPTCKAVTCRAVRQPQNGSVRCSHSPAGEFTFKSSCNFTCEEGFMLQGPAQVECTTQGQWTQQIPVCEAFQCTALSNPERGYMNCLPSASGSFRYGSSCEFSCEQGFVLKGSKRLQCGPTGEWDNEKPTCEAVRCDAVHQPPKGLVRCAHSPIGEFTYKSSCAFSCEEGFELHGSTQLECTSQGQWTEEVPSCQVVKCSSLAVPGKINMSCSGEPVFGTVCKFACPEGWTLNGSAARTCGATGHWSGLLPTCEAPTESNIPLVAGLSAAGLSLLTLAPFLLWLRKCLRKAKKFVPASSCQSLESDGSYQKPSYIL

On to `CC(C)(C)c1cc(CCC(=O)NCCCCCCNC(=O)CCc2cc(C(C)(C)C)c(O)c(C(C)(C)C)c2)cc(C(C)(C)C)c1O`, for which the result in assay [1], in [2], in [3], in assay [4], in assay [5] and in [6] was inactive. Further, the result in [7], in assay [8], in assay [9] and in assay [10] was inactive.

On to `Cc1ccc(O)c(-n2nc3ccccc3n2)c1`, for which the outcome in [1], in assay [2], in assay [3], in assay [4], in assay [5] and in assay [7] was inactive. The result in assay [8], in assay [9] and in [10] was inactive.

With `CNS(=O)(=O)C(F)(F)C(F)(F)C(F)(F)C(F)(F)C(F)(F)C(F)(F)C(F)(F)C(F)(F)F`, the result in assay [1], in assay [3], in [4], in assay [5], in [6] and in assay [7] was inactive. Besides, the outcome in [8], in assay [9] and in assay [10] was inactive. Besides, the results for the concentration at half-maximal activity (AC50) in assay [4], in [9] and in assay [10] were 20.4 µM (active), 22.5 µM (active) and 5.38 µM (active), respectively.

With `C[C@]12CC[C@H]3C(=CCc4cc(O)ccc43)[C@@H]1CCC2=O`, the result in assay [1], in assay [2], in assay [3], in assay [4], in [5] and in assay [7] was inactive. Further, the result in assay [8], in [9] and in [10] was inactive.

For the compound `O=C(Cl)C(F)(F)C(F)(F)C(F)(F)C(F)(F)C(F)(F)C(F)(F)F`, the result in assay [1], in [3], in [4], in assay [5], in [6] and in assay [7] was inactive. Also, the result in assay [8], in [9] and in [10] was inactive. Besides, the AC50 was 18.3 µM (active) in assay [4] and 50.3 µM (active) in assay [8].

`O=C(c1ccccc1)c1ccc(O)cc1O`: the result in assay [1], in [2], in [3], in assay [5], in [7] and in assay [8] was inactive. The result in assay [9] and in [10] was inactive. In [4], the concentration at half-maximal activity (AC50) was 26 µM (active).

For the compound `Brc1nc2ccccc2s1`, the outcome in assay [1], in assay [2], in [3], in [4], in assay [5] and in assay [6] was inactive. Moreover, the result in [7], in assay [8] and in assay [9] was inactive.

With `O=S(=O)(OCC(F)(F)F)C(F)(F)C(F)(F)C(F)(F)C(F)(F)F`, the result in assay [1], in [3], in assay [4], in assay [5], in assay [6] and in [7] was inactive. Also, the outcome in [8], in assay [9] and in assay [10] was inactive. The concentration at half-maximal activity (AC50) was 9.13 µM (active) in [5], 24.3 µM (active) in assay [6], 41.4 µM (active) in [7] and 30 µM (active) in [10].

For `CC(C)CCCC(C)CCO` (stereo not drawn), the half-maximal activity concentration (AC50) in assay [1] was 30.5 µM (active); in assay [2] it was 30.1 µM (active); in assay [3], 33.5 µM (active); in [4], 36.4 µM (active); in assay [5], 36.1 µM (active). The result in assay [7], in [8], in assay [9] and in assay [10] was inactive.

For the compound `O=C1c2c(O)ccc(Nc3ccc(CCO)cc3)c2C(=O)c2c([N+](=O)[O-])ccc(O)c21`, the AC50 in [1] was 0.54 µM (active); in assay [4] it was 20 µM (active); in [6], 8.34 µM (active); in [7] it was 20 µM (active); in assay [9] it was 3.97 µM (active). The outcome in [2], in assay [3], in [5], in assay [8] and in assay [10] was inactive.

With `Nc1cc([N+](=O)[O-])cc(Cl)c1O`, the outcome in assay [1], in assay [2], in assay [3], in [4], in [5] and in assay [7] was inactive. In addition, the outcome in [8], in assay [9] and in [10] was inactive.

Turning to `CCN(CCO)S(=O)(=O)C(F)(F)C(F)(F)C(F)(F)C(F)(F)C(F)(F)C(F)(F)C(F)(F)C(F)(F)F`, the result in assay [1], in assay [3], in [5], in assay [6], in assay [7] and in assay [8] was inactive. Also, the concentration at half-maximal activity (AC50) in [3] was 14.4 µM (active); in [4], 21.7 µM (active) and 20.9 µM (active); in [7], 5.95 µM (active); in assay [9], 39.4 µM (active) and 38.2 µM (active); in [10], 23.7 µM (active) and 5.83 µM (active).

With `CC1=CC2C3C=CC(C3)C2C1C` (stereo not drawn), the result in [1], in [2], in assay [3], in assay [4], in [5] and in assay [6] was inactive. Moreover, the result in assay [7], in [8], in [9] and in assay [10] was inactive.

With `NCC(F)(F)C(F)(F)C(F)(F)C(F)(F)C(F)(F)C(F)(F)C(F)(F)C(F)(F)F`, the result in assay [1], in assay [3], in assay [4], in [5], in [6] and in [7] was inactive. Further, the result in assay [8], in [9] and in assay [10] was inactive.

For `Cc1ccc(S(=O)(=O)C(I)I)cc1`, the concentration at half-maximal activity (AC50) in [1] is 2.35 µM (active); in [3], 2.71 µM (active); in assay [4] it was 5.24 µM (active); in [5] it was 6.22 µM (active); in assay [7] it was 3.3 µM (active); in assay [8], 4.27 µM (active). The AC50 in assay [9] is 5.31 µM (active); in assay [10], 1.92 µM (active). Besides, the outcome in assay [2] was inactive.

On to `O=C(F)C1(F)C(F)(F)C(F)(F)C(F)(F)C(F)(F)C1(F)F`, for which the result in assay [1], in assay [3], in [4], in [5], in assay [6] and in assay [7] was inactive. Moreover, the outcome in assay [8], in assay [9] and in [10] was inactive.
